# Paper PMC7862700, “An all-to-all approach to the identification of sequence-specific readers for epigenetic DNA modifications on cytosine”
# How the values were obtained:
# Experiment in all cases: DAPPL (digital affinity profiling via proximity ligation, sequencing); 10 mM Tris-HCl pH 7.5, 50 mM NaCl, 1 mM DTT, 4% glycerol, room temperature, 30 min; GST-TFs on glutathione beads, 16-mer random dsDNA library, 0.1% formaldehyde crosslink after washing; high values mean tight binding
# Details in all cases: protein: recombinant; tags: N-terminal GST; dsDNA, one strand shown
# FLI1 = target: T1, FLI1 (Homo sapiens, UniProt Q01543 1-452)
# T1 sequence: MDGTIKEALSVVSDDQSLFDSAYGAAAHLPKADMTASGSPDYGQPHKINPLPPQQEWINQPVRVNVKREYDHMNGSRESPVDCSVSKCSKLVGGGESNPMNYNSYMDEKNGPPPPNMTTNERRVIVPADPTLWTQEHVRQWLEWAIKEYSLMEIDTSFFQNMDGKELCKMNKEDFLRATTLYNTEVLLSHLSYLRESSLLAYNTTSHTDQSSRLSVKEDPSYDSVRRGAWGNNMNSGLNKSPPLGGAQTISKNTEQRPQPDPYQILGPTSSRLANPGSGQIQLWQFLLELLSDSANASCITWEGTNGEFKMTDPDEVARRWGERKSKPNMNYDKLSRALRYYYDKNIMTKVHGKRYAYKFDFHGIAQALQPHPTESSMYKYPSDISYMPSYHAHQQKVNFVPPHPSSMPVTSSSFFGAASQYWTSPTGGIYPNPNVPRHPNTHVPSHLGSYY
# Procedure, shortened: (§1)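 After expression in yeast as GST fusions, human transcription factors were bound to glutathione beads, DNA-barcoded and mixed with a tag-only sample. The pools were incubated with 200 nmole of a 16-mer random double-stranded DNA library in Tris/NaCl/DTT/glycerol buffer (30 min, room temperature), washed and crosslinked with 0.1% formaldehyde. Proximity ligation with BsaI/T4 ligase ran for 1 h at 37 °C, before PCR amplification and sequencing on an Illumina NextSeq500. Binding signal is a hexamer's read frequency for a factor divided by its frequency for the tag-only sample.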
# ELK1 = target: T2, ELK1 (Homo sapiens, UniProt P19419 1-428)
# T2 sequence: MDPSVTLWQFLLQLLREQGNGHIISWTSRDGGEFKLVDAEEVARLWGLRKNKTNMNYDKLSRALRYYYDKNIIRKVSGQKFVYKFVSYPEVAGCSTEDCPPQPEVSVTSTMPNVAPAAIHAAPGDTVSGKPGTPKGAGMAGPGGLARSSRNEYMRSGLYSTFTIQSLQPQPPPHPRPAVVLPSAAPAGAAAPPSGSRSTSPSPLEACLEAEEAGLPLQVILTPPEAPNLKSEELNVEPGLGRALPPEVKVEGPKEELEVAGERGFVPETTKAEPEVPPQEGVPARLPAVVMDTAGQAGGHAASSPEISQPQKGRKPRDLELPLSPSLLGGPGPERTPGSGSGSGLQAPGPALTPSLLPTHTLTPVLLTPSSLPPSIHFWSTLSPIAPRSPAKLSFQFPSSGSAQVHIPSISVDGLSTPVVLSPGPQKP
# Procedure, shortened: as §1
# EHF = target: T3, EHF (Homo sapiens, UniProt Q9NZC4 1-300)
# T3 sequence: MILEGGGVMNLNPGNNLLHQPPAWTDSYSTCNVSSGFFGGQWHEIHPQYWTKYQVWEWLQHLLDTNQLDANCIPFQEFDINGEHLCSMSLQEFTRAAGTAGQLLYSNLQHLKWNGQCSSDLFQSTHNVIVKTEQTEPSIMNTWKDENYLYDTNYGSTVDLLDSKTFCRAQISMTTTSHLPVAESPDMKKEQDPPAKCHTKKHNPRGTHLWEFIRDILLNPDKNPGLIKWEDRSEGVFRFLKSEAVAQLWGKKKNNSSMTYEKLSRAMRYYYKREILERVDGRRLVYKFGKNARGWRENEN
# Procedure, shortened: as §1
# ELK3 = target: T4, ELK3 (Homo sapiens, UniProt P41970 1-407)
# T4 sequence: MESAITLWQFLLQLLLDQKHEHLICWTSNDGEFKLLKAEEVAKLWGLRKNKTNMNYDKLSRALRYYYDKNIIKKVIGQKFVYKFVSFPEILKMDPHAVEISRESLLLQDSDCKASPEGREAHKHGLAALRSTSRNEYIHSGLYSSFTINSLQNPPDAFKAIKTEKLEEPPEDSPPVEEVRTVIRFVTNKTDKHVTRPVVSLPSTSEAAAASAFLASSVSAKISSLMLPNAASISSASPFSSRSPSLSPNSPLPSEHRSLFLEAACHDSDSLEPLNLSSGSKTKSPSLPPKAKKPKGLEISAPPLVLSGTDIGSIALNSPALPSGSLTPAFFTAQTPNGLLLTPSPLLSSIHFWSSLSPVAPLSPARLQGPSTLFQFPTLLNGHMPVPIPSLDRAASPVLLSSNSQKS
# Procedure, shortened: as §1
# ELK4 = target: T5, ELK4 (Homo sapiens, UniProt P28324-2 1-405)
# T5 sequence: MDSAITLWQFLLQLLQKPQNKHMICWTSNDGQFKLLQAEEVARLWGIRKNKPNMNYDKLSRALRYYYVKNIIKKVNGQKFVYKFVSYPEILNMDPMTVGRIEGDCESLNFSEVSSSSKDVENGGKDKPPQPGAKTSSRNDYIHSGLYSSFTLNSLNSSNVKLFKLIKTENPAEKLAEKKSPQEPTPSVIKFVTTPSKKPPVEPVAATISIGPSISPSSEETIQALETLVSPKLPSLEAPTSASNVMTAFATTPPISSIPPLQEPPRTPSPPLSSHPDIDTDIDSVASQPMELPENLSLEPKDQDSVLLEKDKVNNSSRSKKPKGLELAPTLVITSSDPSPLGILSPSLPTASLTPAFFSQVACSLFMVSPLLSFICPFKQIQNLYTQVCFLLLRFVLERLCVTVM
# Procedure, shortened: as §1
# ETS2 = target: T6, ETS2 (Homo sapiens, UniProt P15036 1-469)
# T6 sequence: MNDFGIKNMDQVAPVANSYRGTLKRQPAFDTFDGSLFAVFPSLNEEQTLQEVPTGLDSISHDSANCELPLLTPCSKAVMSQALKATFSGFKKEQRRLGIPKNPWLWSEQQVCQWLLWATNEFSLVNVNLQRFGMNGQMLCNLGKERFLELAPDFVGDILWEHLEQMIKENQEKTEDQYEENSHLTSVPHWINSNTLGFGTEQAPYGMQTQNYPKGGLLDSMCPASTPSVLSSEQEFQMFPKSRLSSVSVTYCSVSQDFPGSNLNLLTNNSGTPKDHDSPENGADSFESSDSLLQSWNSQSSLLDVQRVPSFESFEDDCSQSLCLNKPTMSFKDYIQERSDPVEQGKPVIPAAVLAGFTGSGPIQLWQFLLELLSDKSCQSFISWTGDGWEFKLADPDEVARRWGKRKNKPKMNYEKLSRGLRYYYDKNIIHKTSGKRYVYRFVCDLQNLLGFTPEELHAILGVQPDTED
# Procedure, shortened: as §1
# ELF1 = ELF1 (Homo sapiens, UniProt P32519 1-619)
# Procedure, shortened: as §1
# SPI1 = SPI1 (Homo sapiens, UniProt P17947 1-270)
# Procedure, shortened: as §1
# ETV2 = target: T7, ETV2 (Homo sapiens, UniProt O00321 1-342)
# T7 sequence: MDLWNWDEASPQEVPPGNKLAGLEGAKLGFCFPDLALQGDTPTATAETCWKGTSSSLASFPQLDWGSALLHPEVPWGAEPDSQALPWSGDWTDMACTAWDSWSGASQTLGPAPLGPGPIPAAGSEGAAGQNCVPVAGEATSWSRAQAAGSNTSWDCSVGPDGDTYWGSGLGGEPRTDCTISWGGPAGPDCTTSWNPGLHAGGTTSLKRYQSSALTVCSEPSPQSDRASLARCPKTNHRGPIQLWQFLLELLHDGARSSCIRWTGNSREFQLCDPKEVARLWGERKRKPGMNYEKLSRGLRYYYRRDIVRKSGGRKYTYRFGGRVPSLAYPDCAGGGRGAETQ
# Procedure, shortened: as §1
# ETV3L = target: T8, ETV3L (Homo sapiens, UniProt Q6ZN32 1-361)
# T8 sequence: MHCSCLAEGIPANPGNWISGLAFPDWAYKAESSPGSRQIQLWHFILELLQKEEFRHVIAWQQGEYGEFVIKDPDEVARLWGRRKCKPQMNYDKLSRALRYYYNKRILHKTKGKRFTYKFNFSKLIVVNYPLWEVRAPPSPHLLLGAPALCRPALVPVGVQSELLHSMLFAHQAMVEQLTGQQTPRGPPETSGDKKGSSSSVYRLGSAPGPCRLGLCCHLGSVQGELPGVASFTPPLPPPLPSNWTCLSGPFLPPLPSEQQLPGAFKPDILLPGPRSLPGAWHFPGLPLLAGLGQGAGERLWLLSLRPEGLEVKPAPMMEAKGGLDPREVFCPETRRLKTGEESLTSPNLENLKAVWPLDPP
# Procedure, shortened: as §1
# ETV7 = target: T9, ETV7 (Homo sapiens, UniProt Q9Y603 1-341)
# T9 sequence: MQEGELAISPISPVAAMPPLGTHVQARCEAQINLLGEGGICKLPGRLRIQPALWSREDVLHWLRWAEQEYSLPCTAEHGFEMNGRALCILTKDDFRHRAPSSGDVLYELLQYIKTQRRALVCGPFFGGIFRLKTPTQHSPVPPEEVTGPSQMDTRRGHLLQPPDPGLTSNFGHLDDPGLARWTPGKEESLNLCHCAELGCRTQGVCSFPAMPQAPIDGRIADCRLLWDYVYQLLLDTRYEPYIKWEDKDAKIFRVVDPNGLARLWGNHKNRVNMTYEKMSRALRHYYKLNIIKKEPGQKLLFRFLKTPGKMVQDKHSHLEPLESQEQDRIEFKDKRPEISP
# Procedure, shortened: as §1
# ELF5 = target: T10, ELF5 (Homo sapiens, UniProt Q9UKW6-2 1-255)
# T10 sequence: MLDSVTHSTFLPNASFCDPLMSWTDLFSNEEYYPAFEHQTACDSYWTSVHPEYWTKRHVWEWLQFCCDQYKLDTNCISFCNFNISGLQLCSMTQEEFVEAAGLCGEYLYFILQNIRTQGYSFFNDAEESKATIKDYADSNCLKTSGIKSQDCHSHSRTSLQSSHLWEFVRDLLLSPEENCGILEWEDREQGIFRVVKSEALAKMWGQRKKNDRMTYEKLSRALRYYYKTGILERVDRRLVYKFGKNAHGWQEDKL
# Procedure, shortened: as §1
# ETV3 = target: T11, ETV3 (Homo sapiens, UniProt P41162-2 1-143)
# T11 sequence: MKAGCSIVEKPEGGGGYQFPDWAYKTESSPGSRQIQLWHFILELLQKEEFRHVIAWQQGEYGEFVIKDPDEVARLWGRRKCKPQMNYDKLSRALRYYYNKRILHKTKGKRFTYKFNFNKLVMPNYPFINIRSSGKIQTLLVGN
# Procedure, shortened: as §1
# ETV6 = ETV6 (Homo sapiens, UniProt P41212 1-452)
# Procedure, shortened: as §1
# Sequence of ELF1 (P32519 whole entry): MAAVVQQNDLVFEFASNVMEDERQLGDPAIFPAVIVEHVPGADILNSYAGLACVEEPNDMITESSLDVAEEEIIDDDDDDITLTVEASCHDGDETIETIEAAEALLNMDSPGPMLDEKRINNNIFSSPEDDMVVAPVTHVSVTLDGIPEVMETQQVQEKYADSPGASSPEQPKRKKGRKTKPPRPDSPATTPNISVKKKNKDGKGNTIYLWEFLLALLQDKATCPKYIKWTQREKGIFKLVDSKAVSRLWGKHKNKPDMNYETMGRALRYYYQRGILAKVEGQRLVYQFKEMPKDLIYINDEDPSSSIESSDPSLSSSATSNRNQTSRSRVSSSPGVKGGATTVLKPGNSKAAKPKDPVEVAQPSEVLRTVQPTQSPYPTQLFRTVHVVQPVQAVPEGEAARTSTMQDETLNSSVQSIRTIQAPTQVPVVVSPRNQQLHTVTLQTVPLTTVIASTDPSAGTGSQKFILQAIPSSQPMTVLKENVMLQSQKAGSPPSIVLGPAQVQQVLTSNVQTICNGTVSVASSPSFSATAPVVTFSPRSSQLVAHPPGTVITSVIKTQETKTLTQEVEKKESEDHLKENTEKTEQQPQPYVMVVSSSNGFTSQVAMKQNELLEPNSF
# Sequence of ETV6 (P41212 whole entry): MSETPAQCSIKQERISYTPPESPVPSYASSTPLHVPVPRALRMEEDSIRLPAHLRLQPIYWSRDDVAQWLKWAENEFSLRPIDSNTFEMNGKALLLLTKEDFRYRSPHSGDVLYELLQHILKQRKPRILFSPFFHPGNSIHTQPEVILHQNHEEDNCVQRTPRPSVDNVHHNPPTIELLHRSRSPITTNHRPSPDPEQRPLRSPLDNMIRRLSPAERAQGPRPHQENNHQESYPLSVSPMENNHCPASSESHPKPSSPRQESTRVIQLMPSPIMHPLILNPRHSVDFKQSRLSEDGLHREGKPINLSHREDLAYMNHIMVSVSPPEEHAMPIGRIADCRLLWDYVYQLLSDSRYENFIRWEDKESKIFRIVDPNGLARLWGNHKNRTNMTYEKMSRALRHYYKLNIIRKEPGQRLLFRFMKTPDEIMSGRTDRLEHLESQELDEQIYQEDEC
Sequence,binding signal (FLI1),binding signal (ELK1),binding signal (EHF),binding signal (ELK3),binding signal (ELK4),binding signal (ETS2),binding signal (ELF1),binding signal (SPI1),binding signal (ETV2),binding signal (ETV3L),binding signal (ETV7),binding signal (ELF5),binding signal (ETV3),binding signal (ETV6)
CATCAG,"1 fold enrichment (6-mer frequency, TF over GST control)","1.04 fold enrichment (6-mer frequency, TF over GST control)","1.03 fold enrichment (6-mer frequency, TF over GST control)","1.06 fold enrichment (6-mer frequency, TF over GST control)","1.06 fold enrichment (6-mer frequency, TF over GST control)","1 fold enrichment (6-mer frequency, TF over GST control)",–,–,–,–,–,–,–,–
GACACT,"1.01 fold enrichment (6-mer frequency, TF over GST control)","1.02 fold enrichment (6-mer frequency, TF over GST control)",–,"1.06 fold enrichment (6-mer frequency, TF over GST control)","1.05 fold enrichment (6-mer frequency, TF over GST control)","1.05 fold enrichment (6-mer frequency, TF over GST control)","1.03 fold enrichment (6-mer frequency, TF over GST control)","1.02 fold enrichment (6-mer frequency, TF over GST control)","1.1 fold enrichment (6-mer frequency, TF over GST control)","1.08 fold enrichment (6-mer frequency, TF over GST control)","1.04 fold enrichment (6-mer frequency, TF over GST control)","1.05 fold enrichment (6-mer frequency, TF over GST control)","1.03 fold enrichment (6-mer frequency, TF over GST control)","1.13 fold enrichment (6-mer frequency, TF over GST control)"
